# Tau fluor counter = counter-screen for tau fibril formation inhibitors | tau K18 P301L Alexa594 fluorescence, heparin fibrillization | Potency, µM (titrated, usually from 57.7 µM), inactives show top-dose activity change, negative = decrease | hit rate 0.93% among 280,000; further: nearly all actives have a fitted effect of over 55% in size
#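 Human tau K18 P301L (15 uM unlabeled, 0.24 uM Alexa 594-labeled) in 100 mM sodium acetate pH 7 with 20 uM heparin, 6 hr at 37 C. ThT 30 uM added, 1 hr ambient; Alexa 594 FP and total fluorescence read at 555/632 nm.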
# Gal4-VP16 FLuc = Gal4-VP16 reporter inhibition counter-screen. hit rate 3.5% among 310,000. Potency, µM (series often up to 53.6 µM), for inactives: at the top dose activity, negative = inhibition, most hits filed as inhibitors. AID 2546. Drosophila S2 Gal4-VP16 UAS-luciferase, luminescence, 20 h;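 further: Gal4-VP16 expression switched on by copper sulfate through the metallothionein promoter; nearly all actives have a fitted effect of over 50% in size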
# Tau fibril FP = tau fibrillization inhibition (FP). K18 P301L tau heparin fibrillization, Alexa594 FP, 6 h. Potency, µM (highest dose often 57.7 µM), for the others: at the highest dose activity, negative = inhibition, usual class: inhibitors. P10636. hit rate 0.39% among 280,000; further: nearly all actives have a fitted effect of over 55% in size
# Target sequence (P10636 561-689 P618L limits assumed): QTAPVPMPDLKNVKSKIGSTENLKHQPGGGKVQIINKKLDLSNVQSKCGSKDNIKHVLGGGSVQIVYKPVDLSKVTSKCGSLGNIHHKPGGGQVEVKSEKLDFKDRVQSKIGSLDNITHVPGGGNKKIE
#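 FP of Alexa 594-tau after heparin (20 uM) induction. Substrate: human K18 P301L, 15 uM unlabeled, 0.24 uM labeled. Buffer 100 mM sodium acetate pH 7. 6 hr, 37 C.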
# Tau ThT inhib = inhibitors of human tau fibril formation, thioflavin T binding; hit rate 2.1% among 270,000; Potency, µM (top dose mostly 57.4 µM), for the others: at the highest dose activity, negative = inhibition, hits mostly inhibitors; AID 1460; recombinant tau K18 P301L (four-repeat tau fragment), heparin-induced fibrillization, ThT fluorescence; further: nearly all actives have a fitted effect of over 55% in size
#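 In this qHTS, human K18 P301L tau is incubated with compound and heparin for 6 hr at 37 C, and Thioflavin T fluorescence then reports fibril load.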
# RORgamma inh = ROR gamma (mouse) transcription inhibition. P51450. Drosophila S2 Gal4-RORgamma UAS-luciferase reporter, 20 h. hit rate 5.4% among 310,000. Potency, µM (doses to about 53.6 µM), inactives show at the highest dose activity change, negative = inhibition, usual class: inhibitors; further: nearly all actives have a fitted effect of over 60% in size
# Target sequence (P51450 whole entry, looked up, the tested form may be a part): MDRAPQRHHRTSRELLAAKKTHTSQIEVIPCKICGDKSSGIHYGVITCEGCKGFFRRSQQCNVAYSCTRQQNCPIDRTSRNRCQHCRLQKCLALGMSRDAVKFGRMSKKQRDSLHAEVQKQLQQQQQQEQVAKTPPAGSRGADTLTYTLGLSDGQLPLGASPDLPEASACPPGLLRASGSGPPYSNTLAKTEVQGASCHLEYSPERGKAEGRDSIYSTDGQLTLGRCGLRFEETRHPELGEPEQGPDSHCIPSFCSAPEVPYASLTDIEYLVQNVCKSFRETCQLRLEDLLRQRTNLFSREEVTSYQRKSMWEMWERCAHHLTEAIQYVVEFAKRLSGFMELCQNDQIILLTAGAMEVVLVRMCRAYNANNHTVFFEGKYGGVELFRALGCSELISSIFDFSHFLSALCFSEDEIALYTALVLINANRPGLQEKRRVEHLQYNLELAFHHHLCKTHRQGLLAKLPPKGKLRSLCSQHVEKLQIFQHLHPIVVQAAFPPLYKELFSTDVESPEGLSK
#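 Luciferase reporter read in Schneider cells carrying Gal4-RORγ (mouse) and UAS-Photinus luciferase; cells given compound 1 h before 700 uM copper sulfate induction, then incubated 20 h at ambient temperature.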
# An asterisk follows results filed as active; ? = inconclusive; . = not tested or not shown; [ ] = remark or other dose. A selection: hits, their analogues and other compounds. The true share with any hit is near 7.3%. The call rests on the fitted dose curve; in most records, active means well fitted curve in the direction sought with a large enough effect; inconclusive means small, poorly fitted or top-dose-only effect, or another doubt; inactive means no such curve, though single readings can be large; an effect the other way counts as inactive or inconclusive. On the % scale 0 is the no-effect control and ±100 the full control effect; potency means the concentration at half of the fitted maximal effect.
SMILES,Tau fluor counter,Gal4-VP16 FLuc,Tau fibril FP,Tau ThT inhib,RORgamma inh
Cn1nc(C(=O)N2CCN(c3ccccc3)CC2)c2c1-c1ccccc1SC2,-1%,.,4%,-3%,.
O=C(NC1CCN(Cc2ccccc2)CC1)c1ccc(Cn2c(=O)c3ccccc3n(Cc3ccc(Cl)cc3)c2=O)cc1,-10%,.,6%,1%,.
O=C(NNC(=O)c1ccccc1OCc1ccccc1Cl)c1csc(N2CCOCC2)n1,.,?,.,.,13µM*
CC(=O)c1c(C)n(-c2cccc(Cl)c2)c2ccc(OC(=O)c3ccccc3)cc12,-7%,.,3%,-1%,.
CCOC(=O)C1CCN(c2cc3c(cc2NC(=O)c2cc(OC)ccc2Br)n(C)c(=O)n3C)CC1,.,-20%,.,.,2%
CCOC(=O)N1CCN(C(=S)NC(=O)c2nn(C)cc2Br)CC1,1%,?,-12%,-5%,18µM*
N=C1C(c2nc3ccccc3[nH]2)=C(O)CN1NC(=O)COc1cccc(F)c1,-1%,2%,4%,-8%,-39%
COc1ccc(C)cc1NC(=O)c1ccoc1C,-3%,0%,-1%,-6%,11%
CC1(C)Cc2c(C#N)c(N)sc(=S)c2CS1,?,-22%,-5%,18µM*,?
Cc1nn(C)cc1/C=N/NC(=O)C1(O)c2ccccc2-c2ccccc21,-4%,3.5µM*,3%,-3%,-21%
Oc1ccccc1-c1nnc(COc2ccccc2)o1,-18%,?,-4%,-7%,10µM*
CCCCn1c(O)c(N=NC(=O)c2ccncc2)c2cc(Br)ccc21,-12%,-1%,3%,?,?
O=C(Nc1nc2c(F)cc(F)cc2s1)c1ccc(S(=O)(=O)N2CCc3ccccc32)cc1,-21%,.,14µM*,-2%,.
CCSS(=O)(=O)c1cccc2cccnc12,10%,?,?,?,22µM*
Cc1ccc(C(=O)N/N=C\c2cccn2C)cn1,2%,?,-3%,4%,11µM*
COc1ccccc1N1CCN(C(CNC(=O)C(=O)NCc2ccc(F)cc2)c2cccnc2)CC1 (centres undefined),-11%,.,10%,?,.
CCOC(=O)N1CCc2c(sc3c2C(=O)NC(c2cc(OC)c(O)c(OC)c2)N3)C1 (centres undefined),-16%,.,1%,11µM*,.
CS(=O)(=O)CCC(C(=O)O)N1C(=O)c2ccc(Oc3ccc(Cl)cc3)cc2C1=O (centres undefined),.,9%,.,.,-18%
COc1ccc2[nH]cc(CCNc3ncncc3-c3cccc(NS(C)(=O)=O)c3)c2c1,.,-1%,.,.,5%
C=CCN(CC=C)Cc1nc(N)nc(Nc2ccccc2C)n1,-5%,-8%,-3%,-6%,13µM*
O=C(O)C[CH2][Ge](=[O])[O][Ge](=[O])[CH2]CC(=O)O,.,2%,.,.,2%[10 µM]
O=C(O)CC1c2ccccc2CCN1C(=O)Nc1cc(Cl)ccc1Cl (centres undefined),8%,.,6%,-2%,.
N#Cc1c(NC(=O)CCC(=O)O)sc2c1CCCCC2,-13%,-7%,?,20µM*,-2%
Cc1ccc(NC(=O)Cn2nnc(C(=O)NCc3ccc(Cl)cc3)c2N)cc1F,.,-8%,.,.,-15%
N#CC(c1ccccc1)c1ccc2c(C(F)(F)F)cc(C(F)(F)F)nc2n1 (centres undefined),?,?,?,?,11µM*
SMILES,Tau fluor counter,Gal4-VP16 FLuc,Tau fibril FP,Tau ThT inhib,RORgamma inh
CCOc1cc(NC(=S)NCC2CCCO2)c(OCC)cc1NC(=O)CC(C)C (centres undefined),-21%,-13%,-3%,-11%,11µM*
O=C(O)c1ccc(NC2=Nc3cccc4cccc2c34)cc1,9%,29%,-1%,.,34%
NC(=S)NNc1cccc2cccnc12,?,-12%,7.9µM*,3.5µM*,-28%
COc1ccc2cc(/C=C3\SC(=S)NC3=O)c(N3CCOCC3)nc2c1,-24%,?,4%,16µM*,?
CC(O)CN(C)C (centres undefined),.,-3%,.,.,14%
COc1ccc2[nH]cc(CCNc3ncnc4ccc(-c5ccccc5C#N)cc34)c2c1,14µM*[quencher],-2%,14%,?,?
Cc1ccc2ccc3ccc(C)nc3c2n1,.,0.56µM*,.,.,0.25µM*
CC1CC(=S)Nc2ccccc2S1 (centres undefined),3%,4µM*,2%,-3%,?
CCNc1nc(NCC)nc(NS(=O)(=O)c2ccc(N)cc2)n1,.,-15%,.,.,4%
O=C(NCCCN1CCN(c2ccccc2F)CC1)c1ccc2nc(CCc3ccccc3)oc2c1,-16%,.,1%,?,.
COc1ccc(C2c3c(n(C)c4ccccc34)C(=O)N2CC(=O)Nc2ccc(Cl)cc2)cc1 (centres undefined),-22%,.,-13%,1%,.
Cc1ccc(C)c2sc(NC(=O)c3ccc(N4C(=O)CCC4=O)cc3)nc12,-2%,-19%,-6%,-2%,0.2µM*
COc1cccc(-n2c(SCC(=O)N3CCc4ccccc43)nc3c([nH]c4ccccc43)c2=O)c1,-7%,.,-4%,?,.
O=c1[nH]cnc2c1C(c1ccccc1)c1c(nc[nH]c1=O)O2,.,-8%,.,.,26%
Cn1c(SCC(=O)N/N=C/c2ccc([N+](=O)[O-])s2)nnc1-c1ccccc1,?,20µM*,-4%,?,11µM*
O=C(NCc1ccncc1)C1CCCN1S(=O)(=O)c1ccc(Cl)cc1 (centres undefined),.,-14%,.,.,0.63µM*
CNC(=O)N(O)C1N(/N=C/c2ccc(C)cc2)C(=S)SC1(C)C (centres undefined),.,6%,.,.,5%
Cc1cc(C)nc(N/N=C/c2cccc(Cl)c2)n1,-3%,6%,-10%,-10%,11µM*
Cc1ccc(S(=O)(=O)N2CCCC(C(=O)NCc3ccccn3)C2)cc1 (centres undefined),-10%,5%,-15%,-4%,69%
Cc1ccc(-c2n[nH]c(=S)n2/N=C/c2c(C)nn(-c3ccccc3)c2C)cc1,-5%,?,2%,-2%,6.3µM*
COc1ccc(NC(=O)CC2C(=O)N(c3ccc(OC)cc3)C(=S)N2NC(=O)c2cccc(F)c2)cc1 (centres undefined),14%,?,5%,7%,13µM*
O=C(CN1CCCCC1)NNc1nc(-c2ccccc2)c2cc(Br)ccc2n1,-20%,1.6µM*,4%,?,0.5µM*
CC(/C=C1\SC(=S)N(NC(=O)c2ccc(C)cc2)C1=O)=C\c1ccccc1,-28%,13%,3%,?,35%
S=c1[nH]nc(COc2ccccc2)n1/N=C/c1ccc(Cl)c(Cl)c1,.,-17%,.,.,?
COc1ccc(S(=O)(=O)N2CCCOC2CNC(=O)C(=O)NCCCN2CCOCC2)cc1 (centres undefined),.,-4%,.,.,0%
O=C(Nc1ccc2c(c1)OCCO2)C1CC(c2ccccc2Cl)=NO1 (centres undefined),.,13%,.,.,-27%
CC1(C)C(OC(=O)CCC(=O)O)CC[C@]2(C)C1CC[C@@]1(C)C2C(=O)C=C2[C@@H]3C[C@@](C)(C(=O)O)CC[C@]3(C)CCC21C (some centres undefined),0%,0%,0%,-13%,-24%

# Screens as filed in PubChem BioAssay.
